HT1080NT lethal = kills 2HG-producing HT-1080-NT fibrosarcoma cells. Potency, µM (highest dose often 46.1 µM), inactives show top-dose activity, negative = less viability, most hits filed as cytotoxic. HT-1080-NT fibrosarcoma viability, CellTiter-Glo ATP luminescence, 48 h. 1.6% of 360,000 active;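 also: NT is the 2HG producing partner of a matched IDH1 knockdown line; 0% = DMSO-treated cells and -100% = media-only wells without cells; nearly all actives have a fitted effect of over 55% in size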
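HT-1080-NT fibrosarcoma cells (2HG-overproducing), 750 cells/well in RPMI with 5% FBS, dosed after 2 h and incubated 48 h at 37C. CellTiter-Glo luminescence normalized to DMSO and no-cell wells; concentration-response curves fitted and classed.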
TDP1 cell CPT = DT40-hTDP1 cell growth loss with CPT; chicken DT40 Tdp1-/-;hTDP1 cells + 20 nM CPT, ATP luminescence, 48 h; Potency, µM (doses to about 46.2 µM), for inactives: at the highest dose activity change, negative = growth inhibition, actives largely listed as inhibitors; 12% of 420,000 active; AID 686979; also: % is scaled to controls: 0 for no effect and ±100 for the full control effect; nearly all actives have a fitted effect of over 55% in size
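Cell growth measured by CellTiter-Glo luminescence after a minimum 48 h, 37 C compound exposure with 20 nM CPT in Tdp1-knockout DT40 cells stably expressing hTDP1, seeded 400/well; qHTS titration format.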
HepG2 tox = HepG2 cytotoxicity, counter-screen for TGF-b inhibitors. HepG2 CAGA-GFP viability, ATP luminescence, 18 h. Potency, µM (series often up to 46.1 µM), inactives show at the top dose activity change, negative = cytotoxicity, actives largely listed as cytotoxic. 0.76% of 410,000 active. AID 588856
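HepG2 CAGA-GFP cells (1000/well, DMEM with 1% FBS) received compound, then TGF-beta at 500 pg/mL final, and were incubated 18 hours at 37 degrees C. Viability was read by CellTiter-Glo luminescence. Media-only wells were set as complete cell-killing and DMSO as no toxicity.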
TGFb SMAD3 inh = TGF-b pathway inhibition; Potency, µM (series often up to 46.1 µM), for inactives: at the top dose activity, negative = inhibition, most hits filed as inhibitors; 1.2% of 410,000 active; HepG2 CAGA-GFP TGF-b/SMAD3 reporter, GFP fluorescence, 18 h; TGF-beta stimulated, 500 pg/mL final; also: % is scaled to controls: 0 for no effect and ±100 for the full control effect; nearly all actives have a fitted effect of over 65% in size
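Smad-responsive CAGA-GFP expression was quantified in HEPG2 cells exposed to compounds and 500 pg/mL final TGF-beta for 18 h at 37 degrees C; unstimulated wells defined full inhibition.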
TDP1 cell noCPT = qHTS for Inhibitors of human tyrosyl-DNA phosphodiesterase 1 (TDP1): qHTS in cells in absence of CPT | DT40 Tdp1-/- hTDP1 cells, no CPT, ATP luminescence, 48 h | Potency, µM (doses to about 46.2 µM), without a hit: at the top dose activity change, negative = growth inhibition, hits mostly inhibitors | 15% of 420,000 active; also: % is scaled to controls: 0 for no effect and ±100 for the full control effect; nearly all actives have a fitted effect of over 55% in size
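Chicken DT40 Tdp1-/- cells complemented with human TDP1, screened without camptothecin (DMSO vehicle only), 400 cells/well. Compounds pin-transferred, cells incubated at 37 °C for at least 48 hr. Growth read as ATP-dependent luminescence (CellTiter-Glo, 30 min at RT).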
HT1080 IDH1KD tx = kills HT-1080 cells with IDH1 knockdown. HT-1080 IDH1 knockdown viability, ATP luminescence, 48 h. 2% of 360,000 active. Potency, µM (series often up to 46.1 µM), for the others: top-dose activity, negative = toxicity, most hits filed as cytotoxic;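 also: 0% = DMSO wells and -100% = cell-free medium wells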
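IDH1KD HT-1080 cells, 750/well, RPMI + 5% FBS; compound pinned after 2 h settling; 48 h, 37 °C; CellTiter-Glo luminescence; % activity normalised to DMSO and no-cell wells; curves fitted, classed by r2 and efficacy.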
The depositor's hits bear a star; u = inconclusive; x = no result shown; [ ] = another dose, or the depositor's remark. Most compounds without a hit are left out; they make up all but 17% or so of the library. Calls follow the shape of the dose curve; as a rule, active = well fitted curve in the direction sought with a large enough effect; inconclusive = small, poorly fitted or top-dose-only effect, or another doubt; inactive = no such curve, though single readings can be large; an effect the other way counts as inactive or inconclusive. Potency is read from the fitted curve at half-maximal effect.

SMILES	HT1080NT lethal	TDP1 cell CPT	HepG2 tox	TGFb SMAD3 inh	TDP1 cell noCPT	HT1080 IDH1KD tx
C[C@@H]1CN([C@@H](C)CO)S(=O)(=O)c2ccc(C#CC3CCCCC3)cc2O[C@@H]1CN(C)Cc1cccnc1	u	14.6µM*	-104.3%	u	5.17µM*	u
Cc1nc(N2CCN(C(=O)c3ccco3)CC2)c2c3c(sc2n1)CC(C)CC3 (stereo not drawn)	-15.8%	20.6µM*	-15.1%	u	16.4µM*	u
O=C(c1cc(COc2ccc3ncccc3c2)on1)N1CCC[C@H]1CO	u	6.51µM*	-1.6%	u	8.2µM*	-21.6%
C=CC[C@@H](CC(=O)N[C@H](CO)Cc1ccccc1)C(=O)N[C@H](COC(=O)[C@@H](CC=C)Cc1ccc(F)cc1)Cc1ccccc1	4.9%	23.1µM*	1.0%	-24.8%	14.6µM*	-1.1%
Cc1sc2nc(COC(=O)c3ccc(N4CCCC(C)C4)c([N+](=O)[O-])c3)[nH]c(=O)c2c1C (stereo not drawn)	3.4%	u	8.6%	-7.1%	16.4µM*	-2.1%
Cc1ccc(C(=O)NCC(=O)N2CCCCCCC2)cc1C	9.5%[9.24 µM]	-2.3%	8.8%	0.8%	6.3%	0.5%
Cc1ccc(-c2nnn(CC(=O)N(Cc3ccccc3)C(C(=O)NC3CCCC3)c3ccncc3)n2)o1 (stereo not drawn)	1.6%	-5.3%	7.5%	-8.7%	-5.8%	u
COc1ccc(-c2nnc(SCC(=O)Nc3cc(C)on3)o2)cc1	17.1%	u	-0.1%	-9.6%	u	11.6%
CCCn1c(=O)c(C(=O)N/N=C/c2ccc(F)cc2)c(O)c2ccccc21	14.6%	9.2µM*	8.4%	-1.8%	5.17µM*	-2.0%
CC(C)NC(=O)C1(C)CCCCN1Cc1ccc(OCc2ccccc2)cc1 (stereo not drawn)	u	2.31µM*	-77.3%	u	1.64µM*	u
CCCCN(C)S(=O)(=O)c1cc(Br)cc2c1N(C(=O)C1CC1)CC2	-16.2%	8.2µM*	-22.6%	3.1%	3.66µM*	-11.2%
COc1cc(-c2csc(N3CCOCC3)n2)cc(OC)c1OC	6.1%	-23.0%	12.3%	22.2%	u	1.5%
CO[C@@H]1CN(C)C(=O)c2cc(NC(=O)NC3CCCCC3)ccc2OC[C@@H](C)N(CC2CCOCC2)C[C@@H]1C	14.5%	u	x	x	u	22.2%
O=C(CN1CCN(c2ccccc2)CC1)NC(=O)NCc1ccco1	9.9%	-15.4%	4.4%	0.5%	-20.3%	11.9%
CCOc1ccc(C(=O)N2CC(=O)Nc3ccc(C)cc3C2c2ccc(F)cc2)cc1OCC (stereo not drawn)	x	u	-23.4%	u	u	x
Cc1ccc(CNC(=O)CN2C(=O)COc3ccc(S(=O)(=O)N4CCCCC4)cc32)o1	8.3%	-16.7%	-1.1%	1.5%	3.2%	-1.2%
Cc1ccc(S(=O)(=O)N2C[C@H]3C(=O)C[C@@H](c4ccccc4)N(S(C)(=O)=O)[C@H]3C[C@H]2c2ccccc2)cc1	-28.0%	u	-11.6%	u	u	u
C=C(C)CN(CC)C(=O)CSc1ccc(S(=O)(=O)N2CCN(C)CC2)cn1	-2.0%	-21.7%	-3.2%	-8.8%	-27.1%	-0.3%
Cc1nn2c(-c3ccco3)ccnc2c1-c1ccc(Cl)cc1	x	-5.4%	-27.7%	21.5%	u	x
COC(=O)C1(CC2CC(c3ccc(Cl)cc3)=NO2)CCN(C(=O)OC(C)(C)C)CC1 (stereo not drawn)	0.9%	25.9µM*	-33.1%	u	20.6µM*	-1.4%
CC1CCN(C2=C(NS(=O)(=O)c3ccc(Br)cc3)C(=O)c3ccccc3C2=O)CC1	18.4µM*	u	-43.2%	u	18.4µM*	-24.0%
CC(C)(C)S(=O)N1Cc2cc(C(=O)O)nc(-c3cccc(-c4cc5ccccc5o4)c3)c2[C@H]1CCO (stereo partly drawn)	16.9%	11.1%	-1.4%	-16.5%	43.7%	13.1%
CCOc1ccc(C(=O)c2cn(CC(=O)Nc3ccc(OC)cc3)c3cc4c(cc3c2=O)OCO4)cc1	x	u	-2.6%	-5.2%	-27.3%	x
COc1cccc(NC(=O)c2cnc(NS(=O)(=O)c3ccccc3)nc2)c1	12.1%	u	-18.1%	-13.2%	u	10.0%
O=C1N(Cc2cccc(Cl)c2)C[C@@H]2C[C@@H](c3cccn3-c3cccnc3)N3CCC[C@@]123	-7.2%	u	-42.1%	15.8µM*	20.6µM*	-23.6%
SMILES	HT1080NT lethal	TDP1 cell CPT	HepG2 tox	TGFb SMAD3 inh	TDP1 cell noCPT	HT1080 IDH1KD tx
Cc1ccc(C(C)C)c(OCC(=O)OCC(=O)c2c(N)n(C)c(=O)n(C)c2=O)c1	-1.9%	-0.9%	-7.3%	-12.4%	16.4%	1.2%
Nc1ccccc1/C=C/c1ccccc1N	-8.3%	-12.5%	7.6%	22.2%	u	-7.1%
Cc1nc2c(C(=O)N3CCCC3)cnn2c(C)c1Cc1c(F)cccc1Cl	6.6%	-35.9%	-0.6%	6.0%	-25.7%	4.0%
CCc1nc2ccc(C(=O)NCCCn3ccnc3)cn2c1N(C)Cc1cc2ccccc2s1	20.6µM*	u	-16.6%	4.5%	16.4µM*	u
COC(=O)[C@@]12CCCCN1[C@H](c1ccc(-c3ccc(C(C)=O)cc3)cc1)[C@@H]1C(=O)N(C)C(=O)[C@@H]12	1.3%	14.6µM*	5.7%	25.8%	23.1µM*	8.7%
COc1ccc(C(O)(CCC(C)C)C(CN2CCOCC2)c2ccccc2)cc1 (stereo not drawn)	-21.4%	23.1µM*	-30.3%	u	20.6µM*	-20.6%
O=C(CSc1ccc(Cl)cc1)Nc1ccc(N2CCN(C(=O)c3ccc(Cl)cc3)CC2)cc1	0.0%	18.4µM*	-2.9%	-27.9%	14.6µM*	u
COc1ccc(C(=O)NC2CCCc3ccccc32)cc1[N+](=O)[O-] (stereo not drawn)	u	5.17µM*	1.8%	-12.7%	3.66µM*	14.6µM*
COc1ccccc1-c1c(C)nn2c(N3CCC(C(N)=O)CC3)cc(C)nc12	0.3%	-4.4%	-0.9%	-19.7%	-14.1%	6.3%
CC(C)C1C(c2ccccc2)NC(c2ccccc2)CC1(O)c1ccc(F)cc1 (stereo not drawn)	u	u	-105.8%	-9.0%	14.6µM*	u
Fc1ccc(C(CCNCc2ccccn2)c2ccc(Cl)cc2)cc1 (stereo not drawn)	18.4µM*	u	12.6µM*	u	18.4µM*	20.6µM*
COc1ccc(C(=O)CNc2ccccc2C#N)cc1	0.9%	u	3.3%	0.0%	20.6µM*	-9.1%
